Source: PubChem
Most compounds without a hit are left out; they make up all but 11% or so of the library.
ALDH1A1 block – blocks purified human ALDH1A1 activity. P00352. Purified ALDH1A1, NADH fluorescence, propionaldehyde substrate. Potency, µM (doses to about 75.3 µM), without a hit: at the highest dose activity, negative = inhibition, actives largely listed as inhibitors. actives 7.3% (n = 220,000); active means well fitted inhibition curve with a large enough effect, not every such curve was filed as active; inconclusive means small, poorly fitted or top-dose-only effect, or another doubt; inactive means no such curve, though single readings can be large or run the other way;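 further: potency means the concentration at half of the fitted maximal effect; plate controls were no enzyme wells and a reference inhibitor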
Target sequence (P00352 whole entry, looked up): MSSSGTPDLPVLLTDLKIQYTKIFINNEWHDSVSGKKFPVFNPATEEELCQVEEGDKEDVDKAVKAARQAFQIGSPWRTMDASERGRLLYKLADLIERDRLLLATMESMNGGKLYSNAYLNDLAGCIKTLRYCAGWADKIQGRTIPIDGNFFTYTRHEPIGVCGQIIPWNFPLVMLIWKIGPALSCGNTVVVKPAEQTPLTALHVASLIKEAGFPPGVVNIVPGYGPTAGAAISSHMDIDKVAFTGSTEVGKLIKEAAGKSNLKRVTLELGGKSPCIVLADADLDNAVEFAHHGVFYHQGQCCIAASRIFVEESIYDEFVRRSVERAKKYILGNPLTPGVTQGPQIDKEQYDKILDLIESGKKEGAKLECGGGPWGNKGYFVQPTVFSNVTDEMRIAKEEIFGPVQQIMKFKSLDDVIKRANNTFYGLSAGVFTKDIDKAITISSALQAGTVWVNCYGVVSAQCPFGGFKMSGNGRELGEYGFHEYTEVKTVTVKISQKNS
12-hLO inh – blocks human 12-lipoxygenase activity | actives 0.12% (n = 150,000) | P18054 | purified 12-hLO, xylenol orange hydroperoxide absorbance | Potency, µM (doses to about 57.1 µM), without a hit: top-dose activity change, negative = inhibition, most hits filed as inhibitors; further: potency means the concentration at half of the fitted maximal effect; nearly all actives have a fitted effect of over 55% in size
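Purified human 12hLO (150 nM final) was preincubated with compounds for 15 min at room temperature in 25 mM Hepes pH 7.0, 0.01% Triton X-100, then reacted with 40 uM arachidonic acid for 30 min. Hydroperoxide was detected with ferrous iron/xylenol orange.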
IMPase inh – membrane-permeable compound that blocks inositol monophosphatase. P97697. CHO-M1 cells, IP1 accumulation, HTRF TR-FRET ratio. inhibition (IP1 accumulation), % at 46.1 µM. 120,000 tested, under 10 active; active means well fitted curve in the direction sought with a large enough effect in the signal ratio, not every such curve was filed as active; inconclusive means small, poorly fitted or top-dose-only effect, or a change in a side signal; inactive means no such curve, though single readings can be large or run the other way; the % refers to the signal ratio;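 further: cells stimulated with carbachol in lithium chloride buffer; plate controls were DMSO basal wells for no effect and reference inhibitor wells for full effect; higher means more IMPase inhibition seen as more IP1 and lower FRET ratio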
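CHO-M1 cells (CHO stably expressing M1 receptor), compound up to 46 uM final, stimulated with carbachol (50 uM as added) in buffer with 50mM LiCl, pH 7.4, 30 min at 37C. Cytosolic IP1 read by TR-FRET; AC50 from Hill fits.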
IMPase Li inh – IMPase inhibition in cells with lithium potentiation; Potency, µM (series often up to 59.4 µM), for the others: at the top dose activity, negative = IMPase inhibition, actives largely listed as inhibitors; CHO-M1 cells, IP1 TR-FRET (IP-One), carbachol + lithium; AID 1457; actives 0.35% (n = 210,000);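 further: IP1 builds up when IMPase is blocked and the TR-FRET signal falls; potency means the concentration at half of the fitted maximal effect; plate controls were basal vehicle for no effect and high inhibitor control for full effect; nearly all actives have a fitted effect of over 50% in size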
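CHO cells stably expressing M1 receptor (2000/well, cultured 16–30 h) treated 30 min at 37C with compound plus low lithium. Cytosolic IP1 by TR-FRET (665/620 ratio and 620 channel) after 10 min lysis; AC50 by Hill fit.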
PNC assembly inh – inhibitors of perinucleolar compartment assembly. activity change (PNC), negative = inhibition, % at 10 µM. PC3M PTB-GFP, PNC prevalence imaging, 16 h; hits give low values. AID 2417. actives 3.1% (n = 140,000);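 active means readout at or below -70, meaning at least 70% loss of cells showing the perinucleolar compartment, a nuclear body marking cancer cells; inconclusive means readout between -30 and a set limit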;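 further: plate controls were DMSO wells for no effect and camptothecin positive control wells for full effect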
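PC3M cells stably expressing PTB-GFP, 750–1000 cells/well, treated 16 h at 37 °C with compound (23 nl of library stock), in duplicate. After paraformaldehyde fixation and Hoechst stain, imaged at 20x; PNC prevalence scored by image analysis.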
HPGD block – inhibitors of human 15-hydroxyprostaglandin dehydrogenase (HPGD) | P15428 | purified HPGD, NADH fluorescence kinetic, PGE2 substrate | Potency, µM, for inactives: top-dose activity change, negative = inhibition, most hits filed as inhibitors | actives 4.3% (n = 150,000) | AID 894; active means well fitted inhibition curve with a large enough effect, not every such curve was filed as active; inconclusive means small, poorly fitted or top-dose-only effect, or another doubt; inactive means no such curve, though single readings can be large or run the other way; further: potency means the concentration at half of the fitted maximal effect
Target sequence (P15428 whole entry, looked up): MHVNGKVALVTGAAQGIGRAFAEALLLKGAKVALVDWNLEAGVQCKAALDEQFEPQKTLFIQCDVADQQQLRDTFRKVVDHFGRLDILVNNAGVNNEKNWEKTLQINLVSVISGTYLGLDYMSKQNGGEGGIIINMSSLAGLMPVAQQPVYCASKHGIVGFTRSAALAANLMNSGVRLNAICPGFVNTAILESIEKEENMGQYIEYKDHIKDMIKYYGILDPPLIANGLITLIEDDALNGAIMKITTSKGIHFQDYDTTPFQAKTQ
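NADH formation kinetics: reaction with 30 uM PGE2 and 1 mM NAD+ (final), 20 nM enzyme, Tris-HCl pH 8 with Tween 20, after 15 min compound preincubation at room temperature. Fluorescence change, last versus first of five reads.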
Active calls of the source: *; ! = not confirmed by another sample; [ ] = remark or other dose. Unless noted, the call rests on the fitted dose curve; in most records, active means well fitted curve in the direction sought with a large enough effect; inconclusive means small, poorly fitted or top-dose-only effect, or another doubt; inactive means no such curve, though single readings can be large; an effect the other way counts as inactive or inconclusive. Unless noted, on the % scale 0 is the no-effect control and ±100 the full control effect.

For C[C@@H](C(=O)O)[C@H]1C[C@]1(C)[C@H](NC(=O)OCc1ccccc1)c1ccccc1 the results were ALDH1A1 block 7.1µM*, 12-hLO inh 3%, IMPase Li inh 8%, PNC assembly inh 16 and HPGD block -6%.
O=Cc1ccccc1Oc1ccccc1 was read as ALDH1A1 block -9%, 12-hLO inh 6%, IMPase inh 8, IMPase Li inh -13%, PNC assembly inh 27 and HPGD block 0%.
Screening CN(Cc1c(C(=O)N(C)Cc2ccccc2)nc2ccccn12)CC1Cc2ccccc2O1 (stereo not drawn) returned ALDH1A1 block 14µM* and IMPase Li inh 34%.
For CNC(=S)N/N=C(\C)c1ccc(N2CCOCC2)cc1 the results were ALDH1A1 block inconclusive, 12-hLO inh -3%, IMPase inh 0, IMPase Li inh -3%, PNC assembly inh -112* and HPGD block -18%.
CCN(CC(=O)Nc1ccc(N2CCOCC2)cc1)Cc1nc2ccccc2c(=O)[nH]1 was read as ALDH1A1 block 22µM*, 12-hLO inh 6%, IMPase inh 5, IMPase Li inh -5%[38.3 µM], PNC assembly inh 19 and HPGD block -25%.
Screening O=C(NC1CCCCC1)c1ccc(Cc2nc3ccccc3[nH]2)cc1 returned ALDH1A1 block 5%, 12-hLO inh -3% and HPGD block -4%.
For COc1ccc(S(=O)(=O)N(C)CC(=O)O)cc1C the results were ALDH1A1 block 5%, 12-hLO inh 2% and HPGD block 1%.
Screening O=c1cc(-c2ccc(O)cc2)oc2cc(O)cc(O)c12 returned ALDH1A1 block 1.8µM*!, 12-hLO inh -3%, IMPase inh inconclusive, IMPase Li inh 28% and HPGD block 32µM*!.
CC(=O)c1cccc(NC(=O)CCCSc2nc(-c3ccco3)cc(C(F)(F)F)n2)c1 was read as IMPase inh -2.
CC(C)c1ccc(N(CC(=O)NN=C2CCN(C)CC2)S(=O)(=O)c2ccccc2)cc1 was read as ALDH1A1 block inconclusive and IMPase Li inh -1%.
O=S(=O)(CCSc1nc2ccccc2o1)c1nc2ccccc2s1 was read as ALDH1A1 block 0.28µM*, 12-hLO inh -2%, IMPase inh 1, IMPase Li inh 30%[38.3 µM], PNC assembly inh inconclusive and HPGD block -3%.
For CCC(CO)NC(=O)c1cccc(S(=O)(=O)N2c3ccccc3CC2C)c1 (stereo not drawn) the results were ALDH1A1 block 6%, 12-hLO inh -2%, IMPase inh -5, IMPase Li inh 5%[38.3 µM], PNC assembly inh -19 and HPGD block 1%.
Cc1nc2ccccc2c(=O)n1NC(=O)Nc1ccccc1 was read as ALDH1A1 block 8%, 12-hLO inh -6%, IMPase inh -5, IMPase Li inh 12%[38.3 µM], PNC assembly inh 44 and HPGD block 3%.
`CCn1c(C(c2ccccc2)c2ccccc2)n[nH]c1=S` gave ALDH1A1 block inconclusive, 12-hLO inh 1%, IMPase inh 7, IMPase Li inh 4%[38.3 µM], PNC assembly inh -23 and HPGD block -11%.
For CCOc1ccccc1NC(=O)COC(=O)CNS(=O)(=O)c1ccc(C)cc1 the results were ALDH1A1 block -9%, 12-hLO inh 0%, IMPase Li inh 7%, PNC assembly inh -116* and HPGD block -8%.
N#Cc1nc(-c2ccco2)oc1NCCCN1CCOCC1 was read as ALDH1A1 block inconclusive, 12-hLO inh 4%, IMPase inh -5, IMPase Li inh 14%[38.3 µM], PNC assembly inh 109 and HPGD block inconclusive.
`CC(C)C[C@@H](CC(=O)N[C@@H](CCC(=O)O)CC(=O)O)NC(=O)[C@@H]1CCCC[C@H]1NC(=O)C[C@H](CCCN)NC(=O)C[C@H](Cc1c[nH]c2ccccc12)NC(=O)[C@@H]1CNCC[C@H]1N` gave ALDH1A1 block inconclusive, 12-hLO inh -10%, IMPase Li inh 4% and HPGD block -8%.
`O=C(c1cc(NC(=O)C23CC4CC(CC(C4)C2)C3)cc(NC(=O)C23CC4CC(CC(C4)C2)C3)c1)N1CCCCC1` gave ALDH1A1 block 5%, 12-hLO inh 7%, IMPase inh 1, IMPase Li inh 15%, PNC assembly inh -97* and HPGD block -14%.
For Cn1c(=O)c(-c2ccccc2)nc2cnc(N3CCOCC3)nc21 the results were ALDH1A1 block inconclusive and IMPase Li inh -9%.
Cc1ccc(C2C(C#N)=C(N)SC(N)=C2C#N)c(C)c1 was read as ALDH1A1 block inconclusive, 12-hLO inh inconclusive, IMPase inh 0, IMPase Li inh 7.9µM*, PNC assembly inh -15 and HPGD block inconclusive.
`Cc1c(C#N)c(N=CN(C)C)c(C(=O)c2ccccc2)n1-c1ccc(Br)cc1` gave ALDH1A1 block 5%, 12-hLO inh 3%, IMPase inh 6, IMPase Li inh 40%[38.3 µM], PNC assembly inh -19 and HPGD block -1%.
CC1CCN(CC(=O)N2c3ccccc3Sc3cc4ccccc4cc32)CC1 was read as ALDH1A1 block 2%[13.5 µM], 12-hLO inh 8%[11.4 µM], IMPase Li inh 5% and HPGD block -5%.
For COc1ccc(-c2nc3cnc(Nc4cccc(OC)c4)nc3n(C)c2=O)cc1 the results were ALDH1A1 block 0% and IMPase Li inh 12%.
CC(C)(C)OC(=O)N[C@@H](Cc1ccccc1)c1nnc(S(=O)(=O)Cc2cccc(F)c2)o1 was read as ALDH1A1 block inconclusive, 12-hLO inh -13%, IMPase inh 14, IMPase Li inh 2%[38.3 µM], PNC assembly inh -107* and HPGD block 4µM*.
COCCCNC(=O)C1CCC(CNS(=O)(=O)c2ccc(C)cc2)CC1 (stereo not drawn) was read as ALDH1A1 block 11µM* and IMPase Li inh 2%.
`O=[N+]([O-])c1cc2c(cc1/C=N\NS(=O)(=O)c1ccccc1)OCO2` gave ALDH1A1 block 1.6µM*, 12-hLO inh 6%, IMPase inh 3, IMPase Li inh 18%, PNC assembly inh -3 and HPGD block -27%.
CN1CCN(c2oc(-c3ccco3)nc2S(=O)(=O)c2ccccc2)CC1 was read as ALDH1A1 block 28µM*, 12-hLO inh 1%, IMPase inh 8, IMPase Li inh -13%[38.3 µM], PNC assembly inh 4 and HPGD block -16%.
`CCOC(=O)c1c(N2C(=O)C=CC2=O)sc(C)c1C` gave ALDH1A1 block 0.5µM*, 12-hLO inh -29%, IMPase inh -14, IMPase Li inh 23%, PNC assembly inh inconclusive and HPGD block 2µM*.
Screening COC(=O)/C=C/C1c2ccccc2C(OC)C1C (stereo not drawn) returned ALDH1A1 block 9%[13.5 µM].
Screening Cc1nc2ccccc2c(=O)n1/N=C/c1ccccc1 returned ALDH1A1 block 0%, 12-hLO inh 2%, IMPase inh 4, IMPase Li inh -2%[38.3 µM], PNC assembly inh 7 and HPGD block 0%.
